Values joined by “and” are separate entries in the source; they are usually repeats but may differ in a detail not shown here. Equal entries are not always repeated. The whole screen tested about 260,000 compounds, of which about 1,500 (0.58%) were called active. Inconclusive results (about 5%) are left out.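 The calls were made as follows: active = inhibition above a set limit at one or more doses, reproduced on every date tested; inconclusive = results disagree between test dates, or hit never tested in dose response; inactive = the rest.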 These entries were drawn from the full list. Entries with a potency or affinity are not part of this list.
What follows are compounds tested against Virion infectivity factor (Human immunodeficiency virus type 1 group M subtype B (isolate BH10)) + Virion infectivity factor (Human immunodeficiency virus type 1 group M subtype B (isolate BRU/LAI)) + Virion infectivity factor (Human immunodeficiency virus type 1 group M subtype B (isolate PCV12)) + Virion infectivity factor (Human immunodeficiency virus type 1 group M subtype B (isolate HXB2)) + DNA dC->dU-editing enzyme APOBEC-3G (Homo sapiens) (UniProt P69720+P69721+P69722+P69723+Q9HC16) (assay: inhibitors of Vif binding to APOBEC3G peptide, primary screen, biochemical, TR-FRET, GST-Vif 1-94, biotin-A3G peptide, dose response retest (AID 1117319;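 also: Vif residues 1-94 fused to GST binding biotinylated APOBEC3G peptide 110-148; 0% = full assay without inhibitor and 100% = GST in place of GST-Vif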)). Settings: hits give high values.

inhibition, inactive:
CCC(NC(=O)NNC(N)=S)(C(F)(F)F)C(F)(F)F 2.24%
CCOc1ccccc1N1CCN(C(=O)c2ccc(-c3ccc(OC(C)=O)cc3)cc2)CC1 -6.48%
Cc1cc(C)c(C(=O)CSc2nnc(C)s2)c(C)c1 -3.21%
CCOC(=O)C1C(=O)CC(C)(O)C(C(=O)OCC)C1c1cccc(OC(F)(F)C(F)F)c1 (stereo not drawn) 1.49%
Cc1cccc(OCc2nc(C#N)c(NCc3ccc4c(c3)OCO4)o2)c1 2.3%
C[C@H](NC(=O)c1ccco1)C(=O)OCC(=O)N1CC(=O)Nc2ccccc21 1.38%
COc1ccccc1NC(=O)CN(c1ccccc1F)S(C)(=O)=O 2.7%
Cc1ccc(S(=O)(=O)Nc2cccc(C(=O)N3CCN(c4ccccc4O)CC3)c2)cc1F -3.67%
COc1ncnc2c1ncn2CCCN(C)CCc1ccccn1 3.23%
Nc1nc(N)c2c(n1)CN(Cc1ccc(Cl)cc1)C2 -2.69%
Cc1ccc(C(=O)N/N=C\c2ccc(-c3ccc(Cl)cc3)o2)cn1 23.4%
Cc1cccc(C(=O)N/N=C/c2cc(Br)c(Br)o2)c1 0.73%
COC(=O)COc1ccc(S(=O)(=O)Nc2ccc3c(c2)OCCO3)cc1Cl -0.68%
COc1cccc(CNC(=O)CCS(=O)(=O)c2cccs2)c1 -7.15%
COc1cccc(CNC(=O)CCCNS(=O)(=O)c2cccs2)c1 22.8%
CC1(C)CC(=O)c2cc(OCC(=O)NCCCN3CCN(c4ccc(F)cc4)CC3)ccc2O1 -7.66% and 5.99%
O=C(O)CN1C(=O)CNC1=O -0.07%
CC(=O)Nc1ccc(S(=O)(=O)NCC(=O)OCC(=O)NCc2ccco2)cc1 7.01%
CCOC(=O)C1CCCN(C(=O)COC(=O)c2cc(=O)c3ccccc3o2)C1 (stereo not drawn) 29.1%
CC(C)n1cc(CN2CCCC(CNS(=O)(=O)c3cccc4cccnc34)C2)cn1 (stereo not drawn) 10.9%
Cc1nn(C)cc1/C=C1\SC(=S)NC1=O -1.22%
Cc1ccc(-n2c(C)cc(/C=C3\SC(=O)NC3=O)c2C)cc1 -6.8%
Cc1cc(/C=C2\SC(=S)NC2=O)c(C)n1-c1ccc(O)cc1 71.3%
Cc1cc(/C=C2\SC(N)=NC2=O)c(C)n1-c1ccccc1 19.3%
COC(=O)c1cccc(-n2c(C)cc(/C=C3\SC(=O)NC3=O)c2C)c1 3.07%
Cc1cc(/C=C2\SC(=S)NC2=O)c(C)n1C1CC1 30.7%
COc1cccc(CNC(=O)Cn2ncc3c(=O)oc4ccccc4c32)c1 -6.25%
Cc1cccc(-n2ccc(=O)c(C(=O)O)n2)c1 -11%
O=C(Nc1ccc(Cl)c(S(=O)(=O)N2CCOCC2)c1)c1ccccn1 -0.06%
O=C(O)CCCN1C(=O)C2C3CCC(C3)C2C1=O (stereo not drawn) 6.83%
Cc1cccc(C)c1-n1c(C)cc(/C=N\Nc2ccc([N+](=O)[O-])cn2)c1C 10.6%
Cc1ccccc1-n1c(C)cc(/C=N/Nc2ccc([N+](=O)[O-])cn2)c1C 6.93%
Cc1cc(/C=N/Nc2ccc([N+](=O)[O-])cn2)c(C)n1-c1ccccc1 6.45%
Cc1ccc(-n2c(C)cc(/C=N/Nc3ccc([N+](=O)[O-])cn3)c2C)cc1 12.6%
Cn1ncc(Cl)c1C(=O)NC(=S)Nc1sc2c(c1C#N)CCCCC2 1.11%
CC(=O)N(C1=C(O)c2ccccc2C(=O)C1=O)C1CCCCC1 -2.6%
O=C(NCc1ccco1)c1cccnc1Cl 2.06%
COc1cccc(NC(=O)Nc2cccs2)c1 19.8%
COc1ccc(NC(=O)Nc2cccs2)cc1Cl 3.45%
CC[C@@H]1CCCCc2ccccc2[C@@H](C(=O)C[C@@H](O)CC(C)=O)OC1=O -2.17%
CCC(=O)Nc1cccc(C2=NOC3(C2)C[C@@H](C(N)=O)N(C(=O)c2cc([N+](=O)[O-])cc([N+](=O)[O-])c2)C3)c1 (stereo partly drawn) 9.27%
C=C(C)C(=O)N1CC2(CC(c3cccc(NC(=O)COc4ccc(Cl)cc4)c3)=NO2)C[C@@H]1C(N)=O (stereo partly drawn) -2.13%
C/C=C(\C)C(=O)Nc1cccc(C2=NOC3(C2)C[C@H](C(N)=O)N(C(=O)C(c2ccccc2)c2ccccc2)C3)c1 (stereo partly drawn) 17.8%
CCC(=O)Nc1cccc(C2=NOC3(C2)C[C@@H](C(N)=O)N(C(=O)COc2ccc(Cl)cc2)C3)c1 (stereo partly drawn) 1.74%
C/C=C(\C)C(=O)Nc1cccc(C2=NOC3(C2)C[C@H](C(N)=O)N(C(=O)c2cc([N+](=O)[O-])cc([N+](=O)[O-])c2)C3)c1 (stereo partly drawn) 9.79%
C/C=C(/C)C(=O)Nc1cccc(C2=NOC3(C2)C[C@@H](C(N)=O)N(C(=O)CCCCC)C3)c1 (stereo partly drawn) 4.38%
CCC(=O)Nc1cccc(C2=NOC3(C2)C[C@@H](C(N)=O)N(C(=O)C(c2ccccc2)c2ccccc2)C3)c1 (stereo partly drawn) 5.6%
CCCCCC(=O)Nc1cccc(C2=NOC3(C2)C[C@H](C(N)=O)N(C(=O)CCCCC)C3)c1 (stereo partly drawn) 14.4%
Cc1ccc(-c2cc(C(=O)NC3=NCCS3)c3ccccc3n2)cc1C -1.5%
O=S(=O)(CC=CCS(=O)(=O)c1ccccc1)c1ccccc1 -17%
Cc1nc2nc(C(F)(F)F)[nH]c2nc1C 0.02%
CC(C)(C)NC(=O)C(c1ccc(F)cc1)N(Cc1ccco1)C(=O)CCC(=O)Nc1nccs1 (stereo not drawn) 5.5%
CN[C@@H](C)C(=O)NC[C@H]1O[C@@H](n2cnc3c(N)ncnc32)[C@H](O)[C@@H]1O -3.01%
CC1(C)CC(=O)c2c(O)cc(O)cc2O1 -0.4%
CCC(=O)Nc1cccc(C2=NOC3(C2)C[C@@H](C(N)=O)N(C(=O)CC(c2ccccc2)c2ccccc2)C3)c1 (stereo partly drawn) 7.06%
C/C=C\C(=O)Nc1cccc(C2=NOC3(C2)C[C@H](C(N)=O)N(C(=O)/C=C/CC)C3)c1 (stereo partly drawn) 5.75%
C/C=C(/C)C(=O)Nc1cccc(C2=NOC3(C2)C[C@@H](C(N)=O)N(C(=O)/C=C/CC)C3)c1 (stereo partly drawn) 13.8%
C/C=C(/C)C(=O)Nc1cccc(C2=NOC3(C2)C[C@@H](C(N)=O)N(C(=O)CC(c2ccccc2)c2ccccc2)C3)c1 (stereo partly drawn) 24%
CCC(C)(C(=O)NC1CCCCC1)N(Cc1cccs1)C(=O)Cc1cccs1 (stereo not drawn) 23.9%
COc1cccc(OC)c1NC(=O)C1CCCN1C(=O)Nc1cccc(Cl)c1 (stereo not drawn) -0.22%
O=C(/C=C/c1cccc([N+](=O)[O-])c1)Nc1ccccn1 7.78%
CCOc1ccccc1NC(=O)COC(=O)COc1cccc2c1OC(C)(C)C2 2.02%
O=C(O)c1ccccc1-c1ccc(/C=C2\SC(=O)N(c3ccccc3)C2=O)o1 3.86%
COC(=O)C(C)N1C(=O)S/C(=C\c2ccc(-c3ccc(C(=O)O)cc3C)o2)C1=O (stereo not drawn) 15.9%
Cc1cccc(-n2ccnc2SCC(=O)O)c1C -0.53%
Cc1ccccc1OCC(=O)OCC(=O)c1ccc[nH]1 7.12%
O=C(COc1ccc(Cl)cc1Cl)c1ccc[nH]1 19.3%
Cc1ccnc(NC(=O)CCNC(=O)c2ccc(Cl)cc2)c1 -5.97%
COc1ccccc1N1CCN(C(=O)CSc2nnc(NC(=O)C3CC3)s2)CC1 9.27%
c1ccc(C2CNCCc3ccccc32)cc1 (stereo not drawn) -8.69%
CN1CCc2cc(Cl)c(O)cc2[C@@H](c2ccccc2)C1 -6.09%
CCc1cccc(C)c1NC(=O)Nc1c(Br)cnn1C -8.57%
Cc1ccc(S(=O)(=O)N2C[C@H]3[C@H]4C(=O)N(c5ccccc5)C(=O)[C@H]4C[C@H](OC(=O)NC4CCCC4)[C@@]3(O)C2)cc1 -0.48%
CC(OC(=O)c1ccc2c(c1)OCCO2)C(=O)NC1CCCCC1C (stereo not drawn) -7.15%
COc1ccc(C=C2C(=O)c3ccccc3C2=O)cc1O 4.34%
COc1cc(C=C2C(=O)c3ccccc3C2=O)ccc1O -0.66%
C#CCSC1=C(C#N)C(c2cccs2)C(C(=O)OCC)=C(C)N1 (stereo not drawn) 8.23%
CCOC(=O)C1=C(C)NC(SCC(N)=O)=C(C#N)C1c1cccs1 (stereo not drawn) -2.81%
Cn1c(SCC(=O)Nc2sc3c(c2C#N)CCC3)nnc1C1COc2ccccc2O1 (stereo not drawn) 2.45% and 32%
CCOC(=O)c1oc2ccccc2c1COC(=O)CNC(=O)c1cccc(C)c1 -6.29%
CN(C)Cc1c(C(=O)N/N=C/c2cccc(OCc3ccccc3)c2)nnn1-c1nonc1N 19.4%
CCN(CC)c1ccc(C(=O)NNC(=O)c2cccn2C)cc1 5.54%
O=S(=O)(c1ccc2c(c1)CCCN2)N1CCCCC1 8.06%
O=C(O)c1ccc2c(c1)CCCN2 -1.03%
CCOc1ccc(NC(=O)CN2CCN(CC(=O)Nc3ccc(C(N)=O)cc3)CC2)cc1 -3.98%
COc1ccc2c(c1)CC/C(=C/c1ccccn1)C2=O -2.19%
Cc1ccsc1/C=C/C1=Cc2c(sc(NC(=O)CSc3n[nH]c(N)n3)c2C#N)C(C)(C)C1 22.1%
CCOc1ccc(/C=C/C2=Cc3c(sc(NC(=O)CSc4n[nH]c(N)n4)c3C#N)C(C)(C)C2)cc1 1.67%

From PubChem BioAssay AID1117319 (Southern Research Institute, 2015)
